PubChem BioAssay (EPA / NIEHS)
Calls of active or inactive are those of the source. Rule for the calls: active = hit-call score of the fitted dose curve at least 0.9, where 1 is the maximum; inactive = score below 0.9.

Legend:
Conditions in all cases: mRNA level, 48 h; actives raise or lower the signal
[1] = read-out: Cytochrome P450 3A7 (Homo sapiens) (UniProt P24462); assay: LTEA_HepaRG_CYP3A7: Life Technologies and Expression Analysis (LTEA) Assay for CYP3A7 using HepaRG (AID 2283492)
Method in brief: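 HepaRG cells plated 48 h, then dosed in serum-free induction medium for 48 h at 8 concentrations (top 100 uM, half-log steps, 0.5% DMSO). CYP3A7 mRNA by qRT-PCR, normalised to ACTB/GAPDH/POLR2A; bidirectional fit versus DMSO.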

CYP3A5 (gene 1577) = assay: LTEA_HepaRG_CYP3A5: Life Technologies and Expression Analysis (LTEA) Assay for CYP3A5 using HepaRG (AID 2283493)
Method in brief: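 Human HepaRG hepatic cells receive 48 h chemical treatment at eight concentrations (half-log steps from 100 uM) in 0.5% DMSO. Expression of CYP3A5 is quantified by Fluidigm qRT-PCR and normalized to three reference genes.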

[2] = read-out: Fatty Acid-Binding Protein 1 (FABP1), FABP1 (gene 2168); assay: LTEA_HepaRG_FABP1: Life Technologies and Expression Analysis (LTEA) Assay for Fatty Acid-Binding Protein 1 (FABP1) using HepaRG (AID 2283494)
Method in brief: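 Values reflect bidirectional concentration-response fitting of FABP1 mRNA change against 0.5% DMSO controls. Human HepaRG cultures received eight half-log doses (top 100 uM) for 48 h; expression quantified by TaqMan qRT-PCR with housekeeping-gene normalization.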

[3] = read-out: Cytochrome P450 4A22 (Homo sapiens) (UniProt Q5TCH4); assay: LTEA_HepaRG_CYP4A22: Life Technologies and Expression Analysis (LTEA) Assay for Cytochrome P450 4A22 (CYP4A22) using HepaRG (AID 2283495)
Method in brief: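 qRT-PCR of CYP4A22 mRNA (Fluidigm TaqMan, normalized to three housekeeping genes) after 48 h chemical exposure of HepaRG cells; 8-point half-log series, top 100 uM, 0.5% DMSO vehicle. Bidirectional curve fitting vs DMSO baseline.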

[4] = read-out: Cytochrome P450 7A1 (Homo sapiens) (UniProt P22680); assay: LTEA_HepaRG_CYP7A1: Life Technologies and Expression Analysis (LTEA) Assay for Cytochrome P450 7A1 (CYP7A1) using HepaRG (AID 2283496)
Method in brief: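 HepaRG, 48 h exposure, 8-pt half-log series from 100 uM, 0.5% DMSO vehicle, duplicates. Readout: TaqMan qRT-PCR mRNA vs three housekeeping genes; bidirectional curve fit against DMSO baseline.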

[5] = read-out: Glutathione S-Transferase (GSTA2), GSTA2 (gene 2939); assay: LTEA_HepaRG_GSTA2: Life Technologies and Expression Analysis (LTEA) Assay for Glutathione S-Transferase (GSTA2) using HepaRG (AID 2283497)
Method in brief: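 Oxidative-stress marker GSTA2 is quantified by TaqMan qRT-PCR in HepaRG cultures treated 48 h across an eight-point range to 100 uM. Expression is normalized to endogenous controls and compared with 0.5% DMSO vehicle.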

[6] = read-out: Glutamate-cysteine ligase catalytic (GCLC), GCLC (gene 2729); assay: LTEA_HepaRG_GCLC: Life Technologies and Expression Analysis (LTEA) Assay for Glutamate-cysteine ligase catalytic (GCLC) using HepaRG (AID 2283498)
Method in brief: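 Oxidative-stress marker GCLC is measured as mRNA change in human HepaRG liver cells after 48 h chemical treatment in 0.5% DMSO, eight concentrations from 100 uM. Activity is fitted bidirectionally against vehicle.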

[7] = read-out: growth arrest and DNA damage 45 (GADD45G), GADD45G (gene 10912); assay: LTEA_HepaRG_GADD45G: Life Technologies and Expression Analysis (LTEA) Assay for growth arrest and DNA damage 45 (GADD45G) using HepaRG (AID 2283499)
Method in brief: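 Differentiated human HepaRG cells in serum-free induction medium were exposed for 48 h to 8 half-log concentrations up to 100 uM in 0.5% DMSO, in duplicate. GADD45G mRNA was measured by TaqMan qRT-PCR, normalised to ACTB, GAPDH and POLR2A, and fitted bidirectionally against DMSO.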

[8] = read-out: Glutamate-cysteine ligase regulatory (GCLM), GCLM (gene 2730); assay: LTEA_HepaRG_GCLM: Life Technologies and Expression Analysis (LTEA) Assay for Glutamate-cysteine ligase regulatory (GCLM) using HepaRG (AID 2283500)
Method in brief: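 Endpoint is GCLM transcript level by qRT-PCR, normalized to three housekeeping genes, after 48 h chemical exposure of human HepaRG cells (0.5% DMSO vehicle, top 100 uM, half-log dilutions). Fitting was bidirectional relative to DMSO.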

[9] = read-out: Glutathione S-transferase M3 (GSTM3), GSTM3 (gene 2947); assay: LTEA_HepaRG_GSTM3: Life Technologies and Expression Analysis (LTEA) Assay for Glutathione S-transferase M3 (GSTM3) using HepaRG (AID 2283501)
Method in brief: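 Differentiated HepaRG cells in serum-free induction medium were exposed in duplicate for 48 h to 8 half-log concentrations up to 100 uM in 0.5% DMSO. GSTM3 mRNA was measured by TaqMan qRT-PCR, normalized to ACTB/GAPDH/POLR2A, and fitted bidirectionally versus DMSO.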

Measured: AC50

Sequence of Cytochrome P450 3A7 (Homo sapiens) (P24462 whole entry, looked up): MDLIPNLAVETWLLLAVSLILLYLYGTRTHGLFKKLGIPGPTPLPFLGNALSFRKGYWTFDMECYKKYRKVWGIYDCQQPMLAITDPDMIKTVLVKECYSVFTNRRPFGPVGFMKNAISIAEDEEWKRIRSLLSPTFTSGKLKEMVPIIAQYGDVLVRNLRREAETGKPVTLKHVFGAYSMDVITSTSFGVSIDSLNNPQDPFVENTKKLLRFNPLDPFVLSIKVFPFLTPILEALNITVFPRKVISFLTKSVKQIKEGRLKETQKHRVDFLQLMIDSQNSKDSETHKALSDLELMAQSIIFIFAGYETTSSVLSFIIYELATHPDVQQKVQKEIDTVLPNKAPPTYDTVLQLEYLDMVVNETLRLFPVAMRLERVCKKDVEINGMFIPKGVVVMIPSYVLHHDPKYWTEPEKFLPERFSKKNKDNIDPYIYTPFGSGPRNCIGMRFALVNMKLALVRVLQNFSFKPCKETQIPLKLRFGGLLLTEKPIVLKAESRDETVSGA

CC(C)COC(=O)c1ccccc1C(=O)OCC(C)C
inactive: all assays above

Oc1ccccc1Cl
inactive: all assays above

N#CC(Br)(Br)C(N)=O
inactive: all assays above

Cc1ccc([N+](=O)[O-])cc1
active: [2] 10 µM | [4] 17.3 µM
inactive: all other assays above

O=P(OCCCl)(OCCCl)OCCCl
inactive: all assays above

OCCCl
inactive: all assays above

ClC1=C(Cl)[C@]2(Cl)[C@H]3[C@H]([C@@H]4C=C[C@H]3C4)[C@@]1(Cl)C2(Cl)Cl
active: [1] 8.45 µM | [2] 6.01 µM | [3] 29.1 µM | [4] 19.4 µM | [8] 12.7 µM
inactive: CYP3A5 (gene 1577) | [5] | [6] | [7] | [9]

Nc1ccc(Cc2ccc(N)cc2)cc1
active: [1] 21.4 µM
inactive: all other assays above

CC(C)(C)C(O)(CCc1ccc(Cl)cc1)Cn1cncn1 (centres undefined)
inactive: CYP3A5 (gene 1577) | [6] | [9]
active: [1] 2.43 µM | [2] 11.5 µM | [3] 57 µM | [4] 50 µM | [5] 76.4 µM | [7] 50 µM | [8] 50 µM

c1ccc(NNc2ccccc2)cc1
inactive: all assays above

c1ccc(C2CO2)cc1 (centres undefined)
not listed: [9]
inactive: all other assays above

Cc1cccc(N)c1N
inactive: [1] | [6] | [8] | [9]
active: CYP3A5 (gene 1577) 11.1 µM | [2] 62.6 µM | [3] 50 µM | [4] 46 µM | [5] 50 µM | [7] 50 µM

CS(=O)(=O)NC(=O)c1cc(Oc2ccc(C(F)(F)F)cc2Cl)ccc1[N+](=O)[O-]
active: [1] 4.43 µM
inactive: all other assays above

CN(C)c1ccc(C(=O)c2ccc(N(C)C)cc2)cc1
active: [2] 50 µM | [3] 50 µM
inactive: all other assays above

ClC1=C(Cl)C2(Cl)C3C(Cl)C=CC3C1(Cl)C2(Cl)Cl (centres undefined)
active: [2] 15.9 µM | [3] 13.1 µM | [4] 13.8 µM | [8] 32.1 µM
inactive: all other assays above

CC(C)N(Cc1ccccc1)C(=O)C(C)(C)C
active: [1] 11.5 µM | [2] 8.19 µM
inactive: all other assays above

CNC(=O)Oc1cccc2c1OC(C)(C)C2
active: [1] 7.32 µM | [2] 3.45 µM | [4] 9.92 µM
inactive: all other assays above

Cc1ccc(N=C=O)cc1N=C=O
active: [2] 23 µM | [3] 50 µM | [4] 31.7 µM | [5] 50 µM | [6] 30.3 µM | [7] 50 µM
inactive: [1] | CYP3A5 (gene 1577) | [8] | [9]

CCN(CC)CCO
inactive: all assays above
